Results from PubChem BioAssay AID493222 (Johns Hopkins Ion Channel Center, 2011).
Among all 2,400 compounds or so, about 95 (4%) were called active.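 Rule for the calls: active = mean of duplicate membrane potential ratios lying over 3 SD above or below the buffer control mean, so actives fall on both sides; inactive = the rest.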 Only a sample is shown.

Assay: membrane potential effects in parental HEK293, counter-screen for CHT inhibitor project, cell-based, membrane potential dye (AID 493222);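 note: parental cells lack the transporter so any hit is non-specific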;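 for membrane potential ratio readout (active if shifted either direction beyond buffer ±3SD; no single direction): ratio is peak minus trough fluorescence over baseline after EC90 choline challenge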
Details: choline response, at 10 µM; active = decrease or increase beyond buffer ±3SD

Structure (SMILES) | membrane potential ratio readout (active if shifted either direction beyond buffer ±3SD; no single direction)
CC1(C)SC2C(NC(=O)COc3ccccc3)C(=O)N2C1C(=O)O (configuration not stated) | inactive
Cc1cc(NS(=O)(=O)c2ccc(NC(=O)C(C)Oc3cccc(C)c3C)cc2)nc(C)n1 (configuration not stated) | inactive
CC(C)n1c(=S)[nH]c2cc(C(F)(F)F)ccc21 | inactive
CCOCCCN(C)C1CCN(C(=O)c2oc3ccccc3c2NC(=O)COc2cccc(C)c2)CC1 | 3.33 (active)
CC(Oc1ccc2ccccc2c1)C(=O)NNC(=S)NC(=O)c1ccco1 (configuration not stated) | inactive
CC(NC(=O)c1ccc(N2CCNCC2)c([N+](=O)[O-])c1)C12CC3CC(CC(C3)C1)C2 (configuration not stated) | inactive
COc1ccc(C(=O)NC(=S)NNC(=O)CCc2ccccc2)cc1 | inactive
C/C(=N\N=C(N)N)c1ccc(Cl)cc1 | inactive
Cc1ccc(CS(=O)(=O)c2ncc(Cl)c(C(=O)Nc3nnc(C)s3)n2)cc1 | inactive
OC1CN=C2Sc3ccccc3N2C1 (configuration not stated) | inactive
CCCCn1c(SCC(=O)NCC2CCCO2)nc2ccc(N3CCOCC3)cc2c1=O (configuration not stated) | inactive
CC1CCN(C(=O)CN(c2ccc(Oc3ccccc3)cc2)S(C)(=O)=O)CC1 | inactive
Cc1ccc(S(=O)(=O)/N=C(/NC(=S)Nc2c(C)n(C)n(-c3ccccc3)c2=O)c2ccccc2)cc1 | inactive
CC(C)(C)NC(=O)NC(=O)CN1CCC(Cc2ccccc2)CC1 | inactive
O=C(O)c1ccc(/C=C2\SC(=S)N(NC(=O)c3ccc(Br)cc3)C2=O)cc1 | inactive
C/C(=N\NC(N)=S)c1cccnc1 | inactive
COc1cccc(-c2nn(-c3ccccc3)cc2/C=C(\C#N)C(=O)NCCCn2ccnc2)c1 | inactive
Cn1c2ccccc2c(=O)c2c(O)cccc21 | inactive
O=C(c1cccs1)C1C(c2ccc(Br)cc2)NC(=S)NC1(O)C(F)(F)F (configuration not stated) | inactive
CN(C)c1ccc(Nc2c3c4c(cccc4n(C)c2=O)C(=O)c2ccccc2-3)cc1 | inactive
CCc1nc(C)cn1S(=O)(=O)c1cc([N+](=O)[O-])ccc1Cl | 2.6 (active)
CC(C)CCn1c(CN(C)Cc2ccccc2)nc2c1c(=O)n(C)c(=O)n2C | inactive
Cc1cccnc1NC(=O)c1cccc(S(=O)(=O)N2CCN(c3ccc(F)cc3)CC2)c1 | inactive

Structure (SMILES) | membrane potential ratio readout (active if shifted either direction beyond buffer ±3SD; no single direction)
Cc1oc2c(F)c(F)c(F)c(F)c2c1S(=O)(=O)Nc1cccc(C(F)(F)F)c1 | inactive
CC(=O)N1CCN(S(=O)(=O)c2cccc(C(=O)NC3CCC(C)CC3)c2)CC1 (configuration not stated) | inactive
COc1nc(OC)nc(N(C)CCO)n1 | inactive
O=C(Nc1ccn(Cc2ccccc2)n1)c1n[nH]c([N+](=O)[O-])c1Cl | inactive
CCCCCn1c(=O)c(C(=O)OCC)c(Cl)c2ccccc21 | inactive
O=C(Cn1nc(C(F)(F)F)c2c1CCC2)NCc1ccc(F)cc1 | inactive
Cc1ccc(SC(CC(=O)c2ccc(C(C)(C)C)cc2)C(=O)O)cc1 (configuration not stated) | inactive
CCOC(=O)N1CCN(C(=O)c2ccc(CN(c3ccc(C)c(C)c3)S(C)(=O)=O)cc2)CC1 | inactive
CCC(Oc1ccccc1C)C(=O)Nc1ccc(S(=O)(=O)Nc2cc(C)on2)cc1 (configuration not stated) | inactive
COC(=O)c1ccccc1NC(=O)Cn1nc(C(F)(F)F)c2c1CCC2 | inactive
C=CCn1c(SCc2ccc(C(=O)NCCO)cc2)nc2ccccc2c1=O | inactive
O=C(/C=C/c1cn(-c2ccccc2)nc1-c1ccc2c(c1)OCCO2)NCCCN1CCOCC1 | inactive
Cc1oc2cc([N+](=O)[O-])c(O)c([N+](=O)[O-])c2c1C(=O)c1ccc(Br)cc1 | 2.79 (active)
COC(=O)CN1C(C)=Nc2ccc(Br)cc2C1c1ccccc1 (configuration not stated) | inactive
CCC(=O)Nc1nnc(S(=O)(=O)N(CC(C)C)c2ccccc2)s1 | inactive
CCn1c(SCCC(C)C)nnc1-c1c[nH]c2ccccc12 | inactive
Cc1nn(CC(=O)NCC2CCCO2)c(=O)c2cc3ccccc3n12 (configuration not stated) | inactive
CC(=O)OCCOCn1cnn2c(=O)c(Br)c(C)nc12 | inactive
COc1ccc2c(c1)OC(O)(C(F)(F)C(F)F)CC2=O (configuration not stated) | inactive
CCc1cc2c(N3CCN(c4nnc(CC)s4)CC3)ncnc2s1 | inactive
CCCn1c2ccccc2c2cnn(CC(=O)NCCCN3CCCCC3CC)c(=O)c21 (configuration not stated) | inactive
COc1cc2ccccc2cc1C(=O)Nc1ccc(S(=O)(=O)Nc2cc(C)on2)cc1 | inactive
Cc1ccccc1-n1nnc2c(=O)oc3ccccc3c21 | inactive

Structure (SMILES) | membrane potential ratio readout (active if shifted either direction beyond buffer ±3SD; no single direction)
O=C(NCCCn1ccnc1)C(=O)c1cn(CC(=O)N2CCCCCC2)c2ccccc12 | inactive
COc1ccc(-n2nnnc2CNC(=O)c2ccc3ccccc3c2)cc1 | inactive
COc1ccc(C(=O)NNC(=S)NC(=O)c2ccccc2)cc1 | inactive
CCN(CC)Cc1c(C(=O)N/N=C/c2cccc(OCc3ccc(F)cc3)c2)nnn1-c1nonc1N | inactive
CC(C(=O)NC1CCS(=O)(=O)C1)N1C(=O)/C(=C/c2ccc(Cl)cc2)SC1=S (configuration not stated) | inactive
CCS(=O)(=O)C1=NSC2=NC(=O)/C(=C\c3ccc(OS(=O)(=O)c4ccccc4)cc3)C(=N)N21 | inactive
O=C(CCCN1C(=O)CSc2ncccc21)N1CCN(c2cccc(C(F)(F)F)c2)CC1 | inactive
Cc1cccc(-c2nc3ccc(C(=O)NCCN4CCN(C)CC4)cc3nc2-c2cccc(C)c2)c1 | inactive
COc1ccc(NC(=O)c2sc(N)nc2-c2ccccc2)cc1 | inactive
Cc1cc(OC(C)C(=O)Nc2ccc(S(=O)(=O)Nc3onc(C)c3C)cc2)cc(C)c1Cl (configuration not stated) | inactive
Cc1c(C(=O)OC(C)C)sc(NC(=O)c2cccnc2)c1C#N | inactive
CN(Cc1ccccc1)CC(O)COc1ccc(CNCc2cc3ccccc3s2)cc1 (configuration not stated) | inactive
COc1ccc(C(=O)NC(C)c2nccs2)cc1OC1CCN(C(C)C)CC1 (configuration not stated) | inactive
CC(C)(C)C(=O)/C(C#N)=C/c1ccc(O)cc1 | inactive
Oc1c(Cl)cc(Cl)c(Cl)c1Cc1c(O)c(Cl)cc(Cl)c1Cl | inactive
Cc1cccc(N(C)C(=O)CN2C(=O)COc3ccc(S(=O)(=O)N4CCCCCC4)cc32)c1 | -12.1 (active)
CCOC(=O)N1CCN(C(=O)C2CCN(c3ncnc4c3sc3cccc(F)c34)CC2)CC1 | inactive
CC1CCCC(NC(=O)c2cccc(N3CCCC3=O)c2)C1C (configuration not stated) | inactive
CCN(CC)CCC(c1ccc2c(c1)OCO2)c1c(OC)cc(OC)c2c(-c3ccccc3)cc(=O)oc12 (configuration not stated) | inactive
CCN(CC(=O)NCc1ccc(Cl)cc1)C(=O)CSc1ccccc1 | inactive
Cc1ccc(C(=O)NC2CCCC(C)C2C)cc1S(=O)(=O)N1CCCCC1 (configuration not stated) | inactive
